Experiments:
[1] = target: T1, Aspartate--tRNA(Asp/Asn) ligase (Mycobacterium tuberculosis (strain ATCC 25618 / H37Rv)) (UniProt P9WFW3); assay: Assay for Asp RNA synthetase-1 from Mycobacterium tuberculosis; format: functional; design: scale not given: direction of the effect not stated beside the values; conditions: 30 µM; further: in the data most compounds retested in dose-response had high values
T1 sequence (whole entry): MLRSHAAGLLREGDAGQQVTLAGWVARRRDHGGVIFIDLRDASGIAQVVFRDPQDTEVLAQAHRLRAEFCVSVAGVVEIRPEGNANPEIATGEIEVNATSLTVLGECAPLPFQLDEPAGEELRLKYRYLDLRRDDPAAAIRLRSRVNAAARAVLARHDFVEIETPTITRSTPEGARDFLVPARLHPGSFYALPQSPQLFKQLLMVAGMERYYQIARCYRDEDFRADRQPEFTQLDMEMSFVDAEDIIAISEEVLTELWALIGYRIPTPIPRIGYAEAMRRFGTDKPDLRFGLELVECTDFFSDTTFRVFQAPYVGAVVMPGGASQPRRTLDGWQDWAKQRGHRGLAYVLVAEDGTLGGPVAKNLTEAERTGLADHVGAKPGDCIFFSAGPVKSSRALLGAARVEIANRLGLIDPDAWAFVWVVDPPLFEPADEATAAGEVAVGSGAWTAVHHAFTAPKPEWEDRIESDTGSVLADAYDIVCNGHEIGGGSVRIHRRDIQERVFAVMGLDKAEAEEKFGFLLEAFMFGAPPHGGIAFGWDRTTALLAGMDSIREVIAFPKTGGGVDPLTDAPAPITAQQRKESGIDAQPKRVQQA

[2] = target: Shiga toxin 2 (Escherichia coli O157:H7) (UniProt P09385+P09386); assay: E. coli 0.157:H7 Shiga Toxin SOP - stx2 screening assay; format: functional; design: scale not given: direction of the effect not stated beside the values; conditions: 30 µM

Structure (SMILES) | Percent Effect [1] [%] | Percent Effect [2] [%]
Cc1nn(C)c(C)c1C1CCCN1CC(=O)NC(C1CC1)C1CC1 (stereo not given) | -3.8 | -0.393
O=C(CN1CCCCC1Cn1cncn1)NCCc1ccc(F)cc1 (stereo not given) | 3.25 | -5.15
CC1=N[C@@]2(CC[C@@H]3CN(S(=O)(=O)CC(C)C)C[C@@H]32)C(=O)N1CC(C)C | -0.749 | 9.05
CN(Cc1cccnc1)C1CC2(CCN(c3ccccn3)CC2)C1 | 2.16 | -47.1
CC(=O)N1CCn2c(COCc3csc(C)n3)cnc2C1C (stereo not given) | -3.29 | -18.6
Cc1nc(C2CCN(C(=O)c3cccnc3)CC2)c2sccn12 | 2.04 | -14.1
Cc1ccc(C(=O)N2CC[C@@H]3[C@H]2CCC(=O)N3c2ccccc2)o1 | -6.1 | -13
CCc1nnc2n1CCN(Cc1csc(-c3cnn(C)c3)n1)C2 | 6.46 | -29.4
CN(Cc1ccccn1)C(=O)[C@]12COC[C@H]1CN(Cc1cnn(C)c1)C2 | -0.844 | -6.88
CCCc1nc(CN2CCOC(Cn3cncn3)C2)no1 (stereo not given) | 0.917 | -23.1
Cc1nccc(N2CCC(=O)N(Cc3ccc(F)cc3)C(C(C)C)C2)n1 (stereo not given) | -2.67 | -4.25
COCCN1C(=O)[C@]2(CC[C@@H]3CN(C(=O)NC4CCCC4)C[C@@H]32)N=C1C | 0.379 | -4.86
O=C(c1cccnc1-n1cncn1)N1CCc2ccccc2C1 | -3.76 | -9.55
COCCNC(=O)NCc1ccc(OC(C)C)c(F)c1 | -1.07 | 29.6
Cc1nc(CN2C(=O)C[C@H]3[C@H]2CCN3C2CCOCC2)cs1 | -3.97 | 9.23
Cc1nc(N2CCN(C(=O)c3ccsc3)CC2)c2cnn(C)c2n1 | 5.51 | 0.569
Cc1cccc(NC(=O)c2sccc2C)n1 | -4.94 | -1.59
Cc1cccc(CC(=O)NCCCOC(C)C)c1 | -4.16 | -10.2
CCc1ccc(-n2c(=O)[nH]c3nc(N4CCSCC4)ncc3c2=O)cc1 | 15.3 | -13.5
COCC(=O)N(C)Cc1ccc(Cl)c(Cl)c1 | -3.56 | 2.03
CNc1nc(C)c(C(=O)N2CCCCC2CN2CCCCCC2)s1 (stereo not given) | 1.75 | 1.34
CCn1nccc1CNC(=O)C1CCCC1 | 11.4 | -65.5
Cc1ccc(C(O)CNC(=O)NCc2nc(C)cs2)cc1 (stereo not given) | -0.636 | 1.54
Cn1cccc1CNC(=O)N(CCO)C1CCCc2ccccc21 (stereo not given) | -1.95 | -4.96
CC(C)NC(=O)CC1COC2(CCN(Cc3ccccc3)CC2)C1 (stereo not given) | -2.02 | -36

Structure (SMILES) | Percent Effect [1] [%] | Percent Effect [2] [%]
Clc1ccc(CN2CCCC(Cn3cncn3)C2)c2ncccc12 (stereo not given) | 2.62 | -50.6
CCc1nc(C(=O)NCc2ccc(N3CCNC(=O)C3)c(F)c2)c[nH]1 | 2.49 | -51.1
CC(=O)N1CCN(c2ccc3ccc(C(=O)NC4CCCC4)cn23)CC1 | -0.91 | -45
CC(C)OCCCNC(=O)CS(=O)(=O)Cc1ccc(Cl)c(Cl)c1 | 5.22 | 30.4
O=C(NC1CC1)c1ccc2ccc(N3CCN(CC4CC4)CC3)n2c1 | -1.8 | -80.6
Cc1cccc(OCCC(=O)NCC(C)(C)C(N)=O)c1 | 0.144 | 31.1
COC(=O)[C@H](C)NC(=O)c1cc(-c2cccc(Cl)c2)no1 | 0.419 | 5.33
Cc1nc(C)n(CC2CCCN2CC(=O)Nc2ccnn2C(C)C)n1 (stereo not given) | -1.15 | 23.4
CC(=O)c1cccc(NC(=O)CN2CCCCC2C2OCCO2)c1 (stereo not given) | 1.76 | -1.62
CCc1nc(CN2CCCC(N(C)Cc3cnc(C)s3)C2)no1 (stereo not given) | -0.259 | 4.86
CCN(CC)C(=O)c1ccc(-c2ccsc2)nc1C | -1.17 | -6.7
COc1cc(N2CCCC(c3nccn3CCN(C)C)C2)nc(N)n1 (stereo not given) | -3.58 | 23.8
O=C(c1ccnnc1)N1C[C@H](Oc2cccnc2)[C@H]2OCCC[C@H]21 | 2.1 | 3.62
CCN1CCN(S(=O)(=O)c2cc(C)c(Cl)cc2Cl)CC1 | -2.59 | -47.6
CC(C)c1n[nH]c(C(=O)Nc2ccnn2C(C)C)c1Br | -9.11 | -15.3
COc1ccccc1OCc1cc(C(=O)N2C[C@H](O)[C@@H](N(C)C)C2)n[nH]1 | 0.529 | -9.19
Cn1cc(-c2nc(CN3CCN(CCO)CC3)cs2)cn1 | -2.15 | 22.1
CCOc1cc(C)ccc1NC(=O)N(C)Cc1cnn(C)c1 | 4.37 | 24
Cc1csc(CNC(=O)NCCc2ccc3c(c2)OCCO3)n1 | -5.39 | -15.4
Cc1oc(-c2ccco2)nc1CC(=O)N1CCC(C(O)C(F)(F)F)CC1 (stereo not given) | -5.79 | 4.07
Cc1cc(C)n(CC2CCCN2CC(=O)NC2CCOCC2)n1 (stereo not given) | -3.04 | -26.7
c1ccc(Cn2cncn2)c(CNCC2CNc3ccnn3C2)c1 (stereo not given) | 0.425 | -35.2
CC(C)OCc1ncn2c1CN(Cc1cccs1)CCC2 | 8.33 | -0.247
Cc1nc(C)n(CC2CN(CCOCC(F)(F)F)CCO2)n1 (stereo not given) | 3.1 | 8.57
CC(CN1CCOCC1)NC(=O)N(C)Cc1ccc(Cl)s1 (stereo not given) | 1.38 | -12.6

Structure (SMILES) | Percent Effect [1] [%] | Percent Effect [2] [%]
Cc1cnn(CC2CCCCN2Cc2nc(N)c3ccccc3n2)c1 (stereo not given) | -5.71 | -7.68
Cc1ccc(CN2CCC(c3nnc(CN4CCCCC4)n3C)CC2)o1 | -1.53 | -7.9
CSc1ccc(-c2nc(CN3CCC(NC(C)=O)C3)c(C)o2)cc1 (stereo not given) | 2.73 | -5.95
O=C1CCC(C(=O)NCc2nncn2-c2ccccc2)CN1 (stereo not given) | 3.33 | 4.47
CCOc1cc(C(=O)N2CCCC(c3cc(C(N)=O)[nH]n3)C2)ccn1 (stereo not given) | -1.21 | 25.9
CN(CCc1ccccc1)Cc1cc(C(=O)N2CCCC2(C)C)no1 | 0.433 | -34.7
CCc1ccc(CNC(=O)N2CCN(Cc3cc(C)no3)CC2)s1 | 12 | 27
O=C(COc1coc(CN2CCCCCC2)cc1=O)c1ccccc1 | -4.01 | -112
CCOc1ccc(-c2ccnc(CC)n2)cc1C(=O)O | -3.09 | 0.242
Cc1ccc(S(=O)(=O)N2CCc3nc(C4CCNCC4)ncc3C2)cc1 | -1.21 | 8.71
CCN1CCC(CNC(=O)C2(c3cccc(C)c3)CC2)C1 (stereo not given) | 2.87 | 1.34
CC(=O)N1CCC2(CCN(C(=O)c3ccc(Cl)c(C(F)(F)F)c3)CC2)C1 | 4.41 | 11.4
Cc1n[nH]c(C2CN(C(=O)c3cc(C4CC4)[nH]n3)CCO2)n1 (stereo not given) | 1.87 | 23.4
CNC(=O)CCNC(=O)c1cccc(Cn2nc(C)cc2C)c1 | -3.31 | -15.4
Cc1cnc(C(=O)N2CCCN(Cc3csc(C)n3)CC2)cn1 | -0.524 | -41.5
CCN1CC(C(=O)N(C)Cc2ccon2)CC1=O (stereo not given) | -0.748 | -14.8
Cc1oc(C)c(C(=O)NCc2ccccc2S(=O)(=O)N(C)C)c1C | -6.28 | 37.9
COC(=O)C(NC(=O)C(C)C)c1cc(F)ccc1F (stereo not given) | -0.455 | 15.2
CCOC(=O)NC(CNC(=O)c1ccccn1)CC(C)C (stereo not given) | -2.16 | -4.01
OC(CN1CCN(c2ncccn2)CC1)c1cccc(F)c1 (stereo not given) | -3.26 | -4.85
Cc1c(C2CCCN(C(=O)C3CC3)C2)n2c(nc1=O)CCC2 (stereo not given) | -0.253 | 10.2
CCc1n[nH]c(C2CN(Cc3nnc(C4CC4)n3C)CCO2)n1 (stereo not given) | -0.577 | 9.55
Cc1nnc(CN2CCC(N(C)Cc3nnc(C4CC4)n3C)C2)o1 (stereo not given) | -1.43 | 18.5
CCN1C[C@@H]2[C@@H](OC)CCN(S(=O)(=O)c3ccccc3F)[C@@H]2C1 | -3.02 | 0.716
O=C(C[C@@H]1COC[C@H]2CN(Cc3ccncc3)C[C@@H]12)N1CCOCC1 | -4.65 | -32

Structure (SMILES) | Percent Effect [1] [%] | Percent Effect [2] [%]
O=C(c1ccco1)N1CCC2(CC1)C(=O)NCCN2CC1CC1 | 10.6 | -10.1
O=C(c1ccc2c(c1)COC2)N1CCN(CC2CC2)CC1 | -0.514 | -1.4
CN(Cc1ccc(F)cc1)CC1(O)CCN(C(=O)c2ccccc2)C1 (stereo not given) | 3.23 | -6.1
Cc1csc(NC(=O)CN2CCC(c3ccnn3CCO)CC2)n1 | -8.82 | -16.7
O=C(CN1CCCC1Cn1cncn1)NCCOc1cccc(F)c1 (stereo not given) | -0.983 | 18.7
CCOCC1CN(C)Cc2cnn(CC3CCCC3)c21 (stereo not given) | -2.58 | -8.48
Cc1cccc(C(=O)N2CCCN(Cc3cnn(C)c3)CC2)n1 | -3.08 | -31.1
COc1cccc(CN2CCC(c3cc(O)nc(C)n3)C2)c1 (stereo not given) | -3.62 | -14.1
CN(C)CC1CSCCCN1C(=O)c1ccc(C(C)(C)C)cc1 (stereo not given) | -2.32 | 10.3
Fc1ccc(CN2CC[C@H]3O[C@@H](COCC4CCOCC4)CC[C@H]32)cc1 | 0.838 | -14.5
c1ccc(CN2CCCC(c3nccnc3-n3ccnc3)C2)cc1 (stereo not given) | 2.31 | -2.34
COCCN1C(=O)CC(N2CCN(c3ccc(F)cc3)CC2)C1=O (stereo not given) | 1.23 | -24.6
Cc1csc(N2CCN(CC(=O)Nc3c(C)n[nH]c3C)CC2C)n1 (stereo not given) | 2.07 | 17.4
CC(C)n1ccnc1C1CCN(Cc2ccc(Cl)c(F)c2)CC1 | 9.45 | -39.8
O=C(NCCN1CCOCC1)c1n[nH]c(=O)c2ccccc12 | -2 | -29.3
COc1c(CNCc2cccc(CN(C)C)c2)c(C)nn1C | -1.85 | 13.1
Cn1nc(C2CCCN(C(=O)CO)C2)cc1O (stereo not given) | 3.92 | 10.4
CCN1CCCC1CN(CCN(C)C)S(=O)(=O)c1cccc(C#N)c1 (stereo not given) | 5.06 | -21
Cc1nc(COC[C@@H]2CC[C@H]3[C@H](CCN3c3ncccn3)O2)cs1 | 1.87 | -14.4
COc1ccc(CN2C[C@H](OCC3CCOCC3)[C@H]3COC[C@H]32)cc1 | -1.6 | 1.49
COCCc1noc(CN2CCN(CC(O)c3ccccc3)CC2)n1 (stereo not given) | -1.47 | 4.32
Cc1nc(C)c(C(=O)NCCNc2ncccc2C#N)s1 | 0.324 | -20.6
CCNC(=O)CCN1CCC(c2cc(N3CCOCC3)nc(C)n2)CC1 | -4.4 | -10.2
CCN(CC)C(=O)CCNc1cncc(-n2nc(C)cc2C)n1 | 1.51 | -34.2
O=C(NCc1cncc2c1CCN(Cc1cccs1)C2)C1CC1 | 7.52 | -27.9

From ChEMBL document CHEMBL3988442, “University of Dundee, Small-Polar-MMV Screening Library” (2021)
